Source: PubChem
Sampled rows, rich in hits. Any-hit rate of the full collection: about 2.7%.
mIDH1 inhibitor: inhibitors of human mutant IDH1 R132H | O75874 | IDH1-R132H enzyme, NADPH consumption, diaphorase/resazurin fluorescence | Potency, µM (series often up to 76.6 µM), usual class: inhibitors | actives 0.093% (n = 390,000) | AID 602179; also: nearly all actives have a fitted effect of over 65% in size
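IDH1-R132H (0.5 ug/mL) preincubated 30 min with compound, then NADPH (0.016 mM) and alpha-KG (2 mM) added; 80 min at RT, pH 7.5. Remaining NADPH coupled via diaphorase/resazurin to fluorescence (540/590 nm); concentration-response curves normalized to no-enzyme control.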
Nrf2 activator: activates Nrf2 signaling; AREc32 ARE-luciferase reporter (MCF7-derived line), luminescence, 24 h; Potency, µM (top dose mostly 46.1 µM), most hits filed as activators; actives 0.31% (n = 410,000); also: nearly all actives have a fitted effect of over 65% in size
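AREc32 cells carrying an ARE-driven firefly luciferase reporter were seeded at 1000 cells/well in OPTI-MEM with 5% FBS, then exposed to compound for 24 hr at 37 deg C. Luminescence was read with Steady-Glo after 30 min at RT.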
12-LOX inh: blocks human arachidonate 12S-lipoxygenase; P18054; purified 12hLO, xylenol orange hydroperoxide absorbance; Potency, µM (titrated, usually from 108 µM), hits mostly inhibitors; actives 1.1% (n = 580,000)
Target sequence (P18054 whole entry, looked up): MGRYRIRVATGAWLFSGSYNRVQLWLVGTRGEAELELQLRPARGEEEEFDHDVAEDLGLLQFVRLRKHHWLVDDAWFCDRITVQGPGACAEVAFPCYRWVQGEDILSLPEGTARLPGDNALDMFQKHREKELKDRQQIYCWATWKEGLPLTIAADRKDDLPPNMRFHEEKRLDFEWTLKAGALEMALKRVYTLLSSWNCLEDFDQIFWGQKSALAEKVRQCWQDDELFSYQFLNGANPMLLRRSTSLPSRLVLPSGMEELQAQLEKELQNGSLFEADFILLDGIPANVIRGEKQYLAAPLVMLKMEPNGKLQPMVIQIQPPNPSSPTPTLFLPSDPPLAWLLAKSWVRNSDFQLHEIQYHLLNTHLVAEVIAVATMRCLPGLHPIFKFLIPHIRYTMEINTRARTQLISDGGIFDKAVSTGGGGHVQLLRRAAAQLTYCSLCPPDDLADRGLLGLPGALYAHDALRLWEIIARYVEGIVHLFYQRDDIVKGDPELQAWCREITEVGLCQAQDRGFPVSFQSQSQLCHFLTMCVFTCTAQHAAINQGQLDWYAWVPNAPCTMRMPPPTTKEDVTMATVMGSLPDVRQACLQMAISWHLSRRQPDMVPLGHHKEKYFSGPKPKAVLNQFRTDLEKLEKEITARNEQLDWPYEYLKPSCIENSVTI
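Purified human 12hLO at 150 nM in 25 mM Hepes, 0.01% Triton X-100, pH 7.0, preincubated 15 min at room temperature with compound. Reaction started with 40 uM arachidonic acid, 30 min at room temperature. Hydroperoxide measured by Fe-xylenol orange, 573/405 nm absorbance ratio.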
LDHA inh: LDHA (human) enzyme inhibition; AID 1347041; activity change, % (values are at about 110 or 230 µM); purified LDHA, NADH/diaphorase-resazurin fluorescence; stronger effect = lower value; P00338; actives 0.15% (n = 480,000); in the data active = activity change below about -30%; inconclusive = mostly about -25% to -30%
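Resorufin fluorescence (ex540/em590), read at 0 and 20 min after diaphorase/resazurin addition, reports the NADH left after a 5 min room-temperature reaction of 2 nM human LDH5 with 0.06 mM NADH and 0.2 mM pyruvate.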
A549 tox: counter-screen for Nrf2 inhibitors: cytotoxicity in A549 cells. actives 0.16% (n = 390,000). Potency, µM (top dose mostly 46 µM), actives largely listed as inhibitors. A549 ARE-Fluc cells, CellTiter-Fluor viability, 18-24 h. AID 504648
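A549 ARE_Fluc cells in 5% FBS OPTI-MEM were exposed to compounds in concentration-response for 18-24 h at 37 deg C. Viability was read by CellTiter-Fluor fluorescence (Ex 405/Em 525) after 30 min, before the luciferase read.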
Nrf2 block: blocks Nrf2 signaling; A549 ARE-Fluc reporter, luciferase luminescence, 18-24 h; actives 2.1% (n = 360,000); Potency, µM (doses to about 46 µM), usual class: inhibitors; also: nearly all actives have a fitted effect of over 60% in size
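Nrf2 function is reported as luminescence of an ARE-controlled luciferase in A549 cells. Compounds were tested at several concentrations, and a CellTiter-Fluor read on the same wells flagged cytotoxicity.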
Numbers stand for hits; . = inactive; ? = inconclusive; / = not tested or not shown; ! = not active in a repeat; [ ] = remark or other dose. Unless noted, calls follow the shape of the dose curve; as a rule, active = well fitted curve in the direction sought with a large enough effect; inconclusive = small, poorly fitted or top-dose-only effect, or another doubt; inactive = no such curve, though single readings can be large; an effect the other way counts as inactive or inconclusive.

SMILES	mIDH1 inhibitor	Nrf2 activator	12-LOX inh	LDHA inh	A549 tox	Nrf2 block
CC1CCN(Cc2cc(=O)oc3ccc(O)cc23)CC1	/	/	.	.	/	/
O=C(CSc1ccc2c(c1)OCCCO2)NC(=O)c1cccs1	/	/	.	.	/	/
Cc1nnc(N/N=C/c2cc([N+](=O)[O-])c(N3CCC(C)CC3)cc2N2CCC(C)CC2)n1N	.	.	?	.	?	18.4µM
Cc1ccc(NC(=O)CSC2=C(C#N)C(c3ccc4c(c3)OCO4)C3=C(CCCC3=O)N2)c(C)c1 (stereo not given)	.	.	?	.	/	11.6µM
Cc1c(C)c2c(OCC(=O)NCC(=O)NCC(=O)O)cc3c(c2oc1=O)CCC(C)(C)O3	.	.	.	.	.	.
Cn1nc(C(F)(F)F)c(/C=N/OC(=O)c2ccccc2)c1Sc1ccc(Cl)cc1	.	.	.	.	.	15µM
CCOc1nccn2c(-c3ccc(CNc4ccc(OC)nc4)cc3)cnc12	/	/	.	/	/	/
Cc1ncc(CO)c(/C=N/NC(=S)Nc2ccc(Cl)c(Cl)c2)c1O	?	.	45µM	.	.	?
CCOC(=O)C1=C(c2ccccc2)NC(SCC(=O)Nc2ccccc2C)=C(C#N)C1c1ccco1 (stereo not given)	.	.	.	.	/	?
CCCCCn1c(CN(C)Cc2ccccc2)nc2c1c(=O)n(C)c(=O)n2C	.	.	.	.	.	18µM
Cc1ccc(S(=O)(=O)Nc2ccccc2N=Cc2ccc([N+](=O)[O-])cc2[N+](=O)[O-])cc1	.	14µM	25µM	.	.	.
CC(C)CNc1oc(-c2ccccc2F)nc1C#N	/	/	.	-36	/	/
O=C(CSc1ccc2ccccc2c1)c1ccc2c(c1)CCC2	/	/	35µM	.	/	/
O=C(COc1ccc(Br)cc1)Nc1ccc(C(=O)Nc2ccccc2C(=O)O)cc1	.	.	.	-31.8	.	.
CN(C)c1cc[n+](CC(=O)c2ccc(OC(F)F)cc2)cc1	.	.	.	.	.	21µM
O=C(O)c1ccc(Br)cc1F	/	/	?	.	/	/
O=C(CC1(C(=O)O)CCCCCC1)Nc1ccccc1CO	/	/	.	.	/	/
O=C(CN(CC(=O)Nc1ccc(F)cc1)CC(=O)Nc1ccc(F)cc1)Nc1ccc(F)cc1	/	/	13µM	/	/	/
O=C(Nc1ccc(Oc2ccc(NC(=O)Nc3ccc([N+](=O)[O-])cc3)cc2)cc1)Nc1ccc([N+](=O)[O-])cc1	.	.	.	.	?	16µM
c1csc(-c2nnc(N3CCCCCC3)c3ccccc23)c1	.	12.6µM	?	.	.	.
Cc1ccc2nc(C3CCN(Cc4ccc(-c5cccs5)cc4)CC3)[nH]c(=O)c2c1	/	/	35.5µM!	/	/	/
Cn1c(CSc2nc3ccccc3s2)n[nH]c1=S	.	.	?	.	.	.
CN(Cc1ccccc1)C1CCN(Cc2ccc(Cl)cc2)CC1	/	/	?	.	/	/
O=C(NC1CCCC(C(F)(F)F)C1)c1ccsc1 (stereo not given)	/	/	.	.	/	/
CCCCCc1ccc(-c2ccc(C#N)cc2)nc1	/	/	?	.	/	/
SMILES	mIDH1 inhibitor	Nrf2 activator	12-LOX inh	LDHA inh	A549 tox	Nrf2 block
Cc1ccc2c(COC(=O)CNC(=O)c3ccccc3)cc(=O)oc2c1C	/	/	.	.	/	/
Oc1ccc(C2(c3ccccc3)CCCCC2)cc1	/	/	?	.	/	/
COc1c(-c2ccc(O)c(O)c2)oc2cc(O)cc(O)c2c1=O	.	?	7.08µM	.	.	.
CCNC(=O)N1CCCC1c1noc(CCC(=O)NCCC(C)C)n1 (stereo not given)	/	/	39.8µM	/	/	/
Cn1c(/C(C#N)=C/c2ccccc2Br)nc2ccccc21	/	8.91µM	.	.	?	?
Cc1ccccc1C(=O)/C(C#N)=N/Nc1c(C)n(C)n(-c2ccccc2)c1=O	.	.	?	.	18.4µM	8.2µM
O=C(Cc1cccc(F)c1)N1CCC2(CC1)CC(N(Cc1ccccc1)C1CC1)CCO2 (stereo not given)	/	/	.	/	/	/
CC(CC(C)C(=O)c1ccccc1)C(=O)c1ccccc1 (stereo not given)	/	/	.	.	/	/
CCN(Cc1nc2ccccc2c(=O)[nH]1)C(=O)Cc1csc(-c2ccc(OC)cc2)n1	/	/	.	.	/	/
Oc1ccc(-n2nnnc2SCc2ncc(-c3ccc(Cl)cc3)o2)cc1	/	/	32µM	.	/	/
Oc1ccc(Cl)cc1CNc1cnc2ccccc2c1	.	.	40µM	.	.	.
CN(C)c1cccc(C(=O)Nc2cccc(C#N)c2)c1	/	/	.	.	/	/
C/C(=N\NC(=O)c1cccc(Br)c1)c1ccccn1	.	?	.	.	?	2.3µM
Cc1noc(C)c1-c1ccc2ncnc(NCc3ccc(F)cc3)c2c1	/	/	/	/	.	.
O=S(=O)(c1ccc(NC(=S)N/N=C/c2ccc(O)c(O)c2)cc1)N1CCOCC1	.	.	?	.	.	.
CCOC(=O)c1sc(NC(=O)CCCC(=O)O)c(C#N)c1C	/	/	6.3µM	.	/	/
C=C(C)C1CC=C(C)/C(=N\NC(=S)Nc2ccc(C)cc2)C1 (stereo not given)	.	.	22µM	.	.	.
Cc1sc2ncnc(N3CCC(C(=O)NNC(=O)COc4ccccc4Cl)CC3)c2c1C	.	.	.	.	.	?
Fc1ccc(CNC(=S)NCc2ccc(F)cc2)cc1	.	.	?	.	.	.
CCOC(=O)NC1(NC(C)C)Oc2ccccc2O1	.	?	25µM	.	.	.
Cc1ccccc1C(=O)Nc1ccc2nc(N3CCN(C4CCCCC4)CC3)cc(C(=O)O)c2c1	/	/	6.31µM	.	/	/
CCOC(=O)N1CCN(c2ccc(S(=O)(=O)N3CCC(C)CC3)cc2[N+](=O)[O-])CC1	.	.	.	.	.	18µM
COc1ccc(Br)cc1CSC(=N)N	.	.[9.22 µM]	?	.	.	.
CCOC(=O)c1sc(NC(=O)CSc2nc(C)cc(C)n2)c(C#N)c1C	.	.	.	.	.	?
O=C(CCCOc1ccc(Br)cc1)Nc1ccc(S(=O)(=O)N2CCOCC2)cc1	.	.	.	.	.	14.6µM
COc1ccc(S(=O)(=O)N(C(=O)c2ccncc2)c2ccc3oc4c(c3c2)CCCC4)cc1	.	.	.	.	?	?
Oc1ccc(Nc2nc(-c3ccc4ccccc4c3)cs2)cc1	/	/	18µM	/	/	/
CC(C)(C)c1ccc(-c2cc(C[C@H]3CNCC[C@H]3CC(=O)O)no2)cc1	/	/	.	/	/	/
Cc1ccc2c(c1)c1ncnc(N3CCOCC3)c1n2C	.	.	.	.	.	.
O=C(N/N=C/c1ccc([N+](=O)[O-])s1)C(O)c1ccccc1 (stereo not given)	.	.	.	.	?	5.2µM
